46 compounds from PubChem BioAssay AID2685 (National Center for Advancing Translational Sciences (NCATS), 2010) can be followed below.

The structures appear in SMILES notation. The whole screen tested about 320,000 compounds, of which about 2,100 (0.66%) were called active. About 53% were inconclusive and are not listed. Calls come from the whole dose curve; as a rule, active = well fitted inhibition curve with a large enough effect in the signal ratio, with a control signal flat (not every such curve was filed as active); inconclusive = small, poorly fitted or top-dose-only effect, or effect the other way, or a change in a side signal; inactive = flat fitted curve, though single readings scatter; the % refers to the signal ratio. What follows is part of a selection rich in actives, with near analogues and random picks from the rest.
Potency is the fitted concentration of half-maximal effect.

The nature of the test: qHTS Assay for Lipid Storage Modulators in Drosophila S3 Cells.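 For cell number change: cells counted by Cell Tracker Red CMTPX staining in the red channel.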 For lipid storage change, negative = inhibition: % is set by controls: 0 for no effect and ±100 for the full control effect. The following applies: BODIPY lipid droplet fluorescence, 18-24 h, cells fed with added oleic acid; cell number change: measured here: cell count max response; series mostly up to 46.1 µM; lipid storage change, negative = inhibition: at the top concentration. Summed up: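 Drosophila S3 cells loaded with oleic acid (400 uM, as added) and compounds at several concentrations; lipid droplets imaged by 488-nm laser-scanning cytometry, 500–530 nm intensity and object ratio to cell channel. Percent activity normalized to 20 uM Triacsin C.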
In the case of `O=C1/C(=C\c2ccsc2)N2CCC1CC2`, the “lipid storage change, negative = inhibition” value was -13% (inactive) and the cell number change was 5.98%.
`Cc1ccc2nc(/C(C#N)=C\c3ccc([N+](=O)[O-])o3)[nH]c2c1`: the Potency is 6.51 µM (active) and the cell number change is -22.5%.
For `CCCC[C@@H]1CNC(=O)C(=O)N1CCc1cc(C(F)(F)F)cc(C(F)(F)F)c1`, the “lipid storage change, negative = inhibition” value was 0.436% (inactive) and the cell number change is 3.93%.
On to `Cc1ccc(/C=N/N2CCN(Cc3ccc(Cl)cc3)CC2)o1`, for which the “lipid storage change, negative = inhibition” value is -1.89% (inactive) and the cell number change is -6.6%.
Turning to `Cc1ccc(C2=NNC(C(O)C(O)C(O)C(C)O)S2)cc1` (stereo not drawn), the compound was called inactive.
On to `Cc1cc(C)cc(N(CC(=O)NC2CCCCC2)C(=O)c2csnn2)c1`, for which the Potency is 6.51 µM (active) and the cell number change was 3.85%.
Regarding `COC(=O)c1ccc(NS(=O)(=O)c2ccc(OC)cc2)cc1`, the outcome was inactive.
With `Cc1ccc(NC(=O)c2cccnc2)cc1S(=O)(=O)N(C)C`, the “lipid storage change, negative = inhibition” value was -15% (inactive) and the cell number change is 5.29%.
In the case of `COc1cccc(-c2csc3nc[nH]c(=O)c23)c1`, the Potency is 20.6 µM (active).
In the case of `Cc1ccc(Cc2nc(-c3cccnc3)no2)cc1`, the “lipid storage change, negative = inhibition” value was 1.98% (inactive) and the cell number change is -9.21%.
On the same counts, the results for `COc1ccc(/C=N/Nc2cc(C)nc(N3CCOCC3)n2)c(OC)c1` are -17.1% (inactive) and -6.43%.
On to `Cc1cc(/C=C2\SC(=S)N(Cc3ccco3)C2=O)c(C)n1-c1cccnc1`, for which the Potency is 23.1 µM (active).
`COc1ccc(C)cc1NC(=O)c1ccccc1NS(=O)(=O)c1cccc2cccnc12`: the “lipid storage change, negative = inhibition” value was 1.11% (inactive) and the cell number change is -4.79%.
Regarding `Nc1cc(C(=O)OCC(=O)N2CCCC2=O)ccc1Cl`, the compound was called inactive.
Regarding `CN(CC(=O)Nc1cccc(F)c1)C(=O)c1cc(-c2ccccc2)nc2ccccc12`, the lipid storage change, negative = inhibition is 3.36% [at 0.0737 µM] (inactive).
Consider `CC(=O)NC(Cc1cccc(C)c1)C(=O)NC1CCN(C(=O)NCc2ccccc2)CC1` (stereo not drawn), for which the “lipid storage change, negative = inhibition” value is -8.97% (inactive) and the cell number change was 5.24%.
The matching figures for `CCN1CCCC1CNC(=O)c1cn(C)c2ccc(S(=O)(=O)N3CCCCCC3)cc2c1=O` (stereo not drawn): -0.86% (inactive) and 3.92%.
In the case of `O=C(Nc1cccc(F)c1)c1c(F)c(F)c(F)c(F)c1F`, the compound was classed as inactive.
Take `O=C(Oc1ccccc1)c1c(Cl)cccc1P(=O)(O)O`: the Potency was 3.66 µM (active) and the cell number change worked out at 3.12%.
On to `NC(=O)c1ccc(Oc2ccc(Cl)cc2)c([N+](=O)[O-])c1`, for which the “lipid storage change, negative = inhibition” value is -2.44% (inactive) and the cell number change is 18.1%.
Turning to `CC(=O)N(CCC(c1ccco1)C(C)C)Cc1ccc(OC(C)C)cc1` (stereo not drawn), the “lipid storage change, negative = inhibition” value was -3.84% (inactive) and the cell number change was -2.37%.
Take `Cc1c2ccccc2nc2c(F)c(NCCO)c(F)c(F)c12`: the “lipid storage change, negative = inhibition” value was -22.8% (inactive) and the cell number change was -2.87%.
On to `CCc1ccc(NC(=O)c2cc(C)nn2-c2ccccc2)cc1`, for which the “lipid storage change, negative = inhibition” value was 9.85% (inactive) and the cell number change worked out at 2.41%.
For the compound `CCCC(C(=O)NCCC(C)C)N(Cc1ccccc1)C(=O)c1snc(C(N)=O)c1N` (stereo not drawn), the Potency is 3.66 µM (active) and the cell number change was -3.86%.
Consider `CC[n+]1c(C)sc2cc(C)ccc21`, for which the “lipid storage change, negative = inhibition” value is -0.992% (inactive) and the cell number change turned out to be -15.5%.
`Cc1ccc(C(=O)Nc2cccc(C(F)(F)F)c2)cc1Nc1ncnc2nc[nH]c12`: the “lipid storage change, negative = inhibition” value was 14.7% (inactive) and the cell number change came out at -0.327%.
On the same counts, the results for `Cc1ccc(C(=O)C[n+]2cccc(C(N)=O)c2)cc1` are -6.48% (inactive) and 8.69%.
For `CC1CCN(CC(=O)Nc2nc(-c3ccccc3)cs2)CC1`, the outcome was inactive and the cell number change is 10.6%.
Consider `Cc1cccn2c(=O)c3cc(C(=O)NCCCN4CCCC4=O)n(C)c3nc12`, for which the result was inactive.
In the case of `CC1(C)CC(=O)C=C(NCCc2ccccc2)C1`, the “lipid storage change, negative = inhibition” value was 22.1% (inactive) and the cell number change was determined as 5.18%.
On to `O=C(NC1CCCCC1)c1cccnc1C(=O)O`, for which the “lipid storage change, negative = inhibition” value was -6.71% (inactive) and the cell number change was -11.4%.
Consider `CCn1cc([N+](=O)[O-])c(C(=O)N2CCOCC2)n1`, for which the “lipid storage change, negative = inhibition” value is -9.37% (inactive) and the cell number change was found to be -13.3%.
As to `COc1ccc(S(=O)(=O)N2CCCCC2)cc1NC(=O)CNc1ccc(F)cc1C`, the “lipid storage change, negative = inhibition” value was 29% (inactive) and the cell number change came to 11.8%.
Take `CC(C)Sc1nnc(NC(=O)c2ccc3c(c2)OCO3)s1`: the “lipid storage change, negative = inhibition” value was -3.82% (inactive).
As to `CCCN1CCc2c(sc(NC(=O)c3ccc(S(=O)(=O)N(C)c4ccccc4)cc3)c2C(N)=O)C1`, the Potency was 13 µM (active) and the cell number change amounted to -20.7%.
In the case of `C=CCn1c(CCNC(=O)c2ccco2)nc2ccccc21`, the “lipid storage change, negative = inhibition” value is -5.61% (inactive) and the cell number change was 8.97%.
With `CC(C)N(C)CCOC(=O)c1ccc2c(c1)OCCO2`, the “lipid storage change, negative = inhibition” value was 4.51% (inactive) and the cell number change was -0.0823%.
Consider `COc1ccc(S(=O)(=O)N(C)CC(=O)N2CCCCCC2)cc1`, for which the “lipid storage change, negative = inhibition” value was 9.93% (inactive) and the cell number change turned out to be 7.92%.
On the same counts, the results for `COc1ccc(-c2nc(CS(=O)(=O)CC(=O)NCc3cccc(OC)c3OC)c(C)o2)cc1` are 1.65% (inactive) and 10.4%.
As to `Fc1ccc(-n2ncc3c(SCc4cccnc4)ncnc32)cc1`, the Potency is 23.1 µM (active) and the cell number change is -12.6%.
On to `O=C(CCCSc1ccc(Cl)cc1)Nc1cc(S(=O)(=O)N2CCOCC2)ccc1O`, for which the “lipid storage change, negative = inhibition” value is 5.44% (inactive) and the cell number change was determined as -18.8%.
The matching figures for `CC(O)c1nc2ccc(C(=O)O)cc2[nH]1` (stereo not drawn): -2.22% (inactive) and -0.214%.
Regarding `COc1cc(C(=O)Oc2ccc(C(=S)N3CCOCC3)cc2)cc(OC)c1OC`, the “lipid storage change, negative = inhibition” value is -15.9% (inactive) and the cell number change is -0.493%.
On the same counts, the results for `CCN(CC)S(=O)(=O)c1c(OC)cc(C)c(Cl)c1C` are -25% (inactive) and 8.74%.
Consider `COCCN(C(=O)c1ccccc1F)c1nnc(-c2ccc(OC)cc2)s1`, for which the Potency was 18.4 µM (active) and the cell number change is -15.3%.
For the compound `O=C(NC1CCCCC1)C(c1ccncc1)N(C(=O)Cc1cccs1)c1ccccc1` (stereo not drawn), the “lipid storage change, negative = inhibition” value was 12.7% (inactive) and the cell number change was 12.4%.
